# Measured values as given in PubChem BioAssay AID740 (SRMLSC, 2007).
# Among all 96,000 compounds or so, about 65 (0.07%) were called active. Cut-off read from the data, not from the text of the source: active = inhibition above about 25%; inactive = the rest. For the sample, actives were picked, then their nearest neighbours and some compounds at random.
# Test: unspecified inhibition readout at 50 µM (AID 740)
# Conditions: unspecified screen; stronger effect = higher value
row,Compound,inhibition
1,CCc1c(C)nc2[nH]nc(-c3ccccc3C)n2c1=O,36.2% (active)
2,NS(=O)(=O)c1ccc(CCNC(=O)C2CCCCN2S(=O)(=O)c2ccccc2)cc1 (configuration not stated),80.3% (active)
3,COc1c(C(C)C)cc(NC(C)=O)cc1C(C)C,87.4% (active)
4,CC(C)CC(c1nnnn1C(C)(C)C)N1CCN(C2CCCC2)CC1 (configuration not stated),0.26% (inactive)
5,CCCN(CCC)C(=O)Cn1c(=O)n(CCCCC(=O)NC2CCCC2)c(=O)c2ccccc21,0.15% (inactive)
6,Cc1ccc(NC(=O)C2CCN(S(=O)(=O)c3cccs3)CC2)cc1C,0.17% (inactive)
7,CN1c2ccsc2C(O)=C(C(=O)Nc2ccccc2)S1(=O)=O,26.4% (active)
8,Clc1cccc(CSc2nnc([C@@H]3CCCN3)o2)c1,inactive
9,COCCn1c(SCC(=O)Nc2cc(C)cc(C)c2)nnc1C(C)C,1.46% (inactive)
10,O=C(CN(Cc1ccco1)C(=O)c1cc(=O)[nH]c2ccccc12)Nc1ccccc1Br,0.68% (inactive)
11,O=C(c1ccco1)N1CCN(c2cc(C(F)(F)F)nc3ncnn23)CC1,1.54% (inactive)
12,COCCN1C(=O)C(CC(=O)Nc2ccc(C(=O)O)cc2)SC1=Nc1ccccc1 (configuration not stated),0.58% (inactive)
13,COc1ccc(-c2cc(C(F)(F)F)nc(N3CCN(Cc4ccccc4)CC3)n2)cc1OC,inactive
14,COc1ccc(S(=O)(=O)Nc2cc(C)c(O)cc2C(C)C)cc1,inactive
15,CCc1c(C)nc2[nH]nc(NC(=O)C(F)(F)F)n2c1=O,1.45% (inactive)
16,NS(=O)(=O)c1ccc(CCNC(=O)[C@@H]2CCCN2S(=O)(=O)c2ccccc2F)cc1,0.35% (inactive)
17,O=c1[nH]nc(Sc2ncnc3sccc23)n1CCc1ccccc1,9.99% (inactive)
18,Cn1c2ccccc2c(=O)c2c(=O)n(C3CCCCC3)c(-c3cccs3)nc21,47.1% (active)
19,Cc1ccc(/C=C/C(=O)c2c(C)cc(C)[nH]c2=O)cc1,35.2% (active)
20,O=C(O)c1cc2nc(-c3ccc(F)cc3)cc(C(F)(F)F)n2n1,1.93% (inactive)
21,Nc1nc(Nc2cccc(C(F)(F)F)c2)nc(C(F)(F)F)n1,inactive
22,Cc1cc(C(=O)OCC(=O)Nc2ccc(S(=O)(=O)N3CCOCC3)cc2)c(C)o1,inactive
23,Cn1nc(C(=O)Nc2c(-c3ccccc3)nc3sccn23)c2ccccc2c1=O,2.2% (inactive)
24,COc1ccc(NC(=O)N2CCn3c2nc2ccccc23)cc1,1.52% (inactive)
25,COCCNC(=O)C(c1ccccc1C)N(CCOC)C(=O)Cn1nnc2ccccc21 (configuration not stated),1.03% (inactive)
26,O=S(=O)(c1ccccc1)N1C2CCC1CC(O)(c1cccnc1)C2 (configuration not stated),0.08% (inactive)

row,Compound,inhibition
1,O=C1CCCN1CCCNc1ccc(S(=O)(=O)N2CCCCC2)cn1,0.14% (inactive)
2,CCOC(=O)c1c(NC(=O)CN2CCOCC2)sc2c1CC(C)(C)OC2,1.02% (inactive)
3,COc1ccc(C2NC(=O)NC3=C2CCc2ccccc23)cc1 (configuration not stated),66.1% (active)
4,COc1ccc(C2C3=C(N=C4SCC(=O)N42)c2ccccc2CC3)cc1 (configuration not stated),1.1% (inactive)
5,Cc1ccccc1N(CC(=O)NC1CCCC1)C(=O)c1oc(C(C)(C)C)cc1C,2.02% (inactive)
6,N#Cc1ccccc1NC(=O)COC(=O)c1ccc2c(c1)OCCO2,inactive
7,Cc1ccc(NC(=O)C2=C(O)c3ccccc3N(C)S2(=O)=O)cc1,inactive
8,COc1ccccc1Cn1c(=O)c2ccccc2n2c(Sc3ncnc4sccc34)nnc12,65.1% (active)
9,COc1c(N2CCN(C(=S)Nc3ccc(F)cc3)C(C)C2)c(F)cc2c(=O)c(C(=O)O)cn(C3CC3)c12 (configuration not stated),0.59% (inactive)
10,CCn1c(N2CCN(CC(=O)c3c[nH]c4ccccc34)CC2)nc2c1c(=O)[nH]c(=O)n2C,0.91% (inactive)
11,CN1c2ccccc2C(O)=C(C(=S)Nc2ccccc2)S1(=O)=O,inactive
12,S=C(Nc1ccccc1)N1CCn2c1nc1ccccc12,69.1% (active)
13,CN=C(Nc1cc(C)nn1CCC#N)c1ccc(F)cc1,0.15% (inactive)
14,COc1ccc(CCN(Cc2cc3cc(C)c(C)cc3nc2Cl)C(=O)C2CC2)cc1,inactive
15,c1ccc(NC2=Nc3ccccc3CS2)cc1,0.05% (inactive)
16,NC(=O)CSc1nnc2sc3ccccc3n12,20.1% (inactive)
17,Cc1ccc(NC(=O)c2noc3c2CCc2ccccc2-3)cc1,inactive
18,C=CCn1c(SCc2c(C)noc2C)nc2sc(C)c(C)c2c1=O,11.3% (inactive)
19,CC(=O)Nc1sc(C)c(C)c1C(=O)OC1CCOC1=O (configuration not stated),inactive
20,O=C(O)c1ccc(CN2C(=O)CSC2=S)cc1,inactive
21,Cc1cc(NS(=O)(=O)c2ccc(NC(=O)c3cc(-c4cccnc4)nc4ccc(Cl)cc34)cc2)no1,2.18% (inactive)
22,O=C(CSc1ccc2nnc(-c3ccccc3)n2n1)NCc1ccco1,3.91% (inactive)
23,COc1ccc(-c2nc3nc(C)c(Cc4ccccc4)c(=O)n3[nH]2)cc1,10.2% (inactive)
24,Cn1ccnc1SC(=O)N1c2ccccc2Sc2ccccc21,inactive
25,CC(c1ccco1)N(C(=O)COc1ccc(Cl)cc1)c1ccccn1 (configuration not stated),32.6% (active)
26,Cc1ccccc1NS(=O)(=O)c1ccc(C2CNC(=O)C2)cc1 (configuration not stated),0.38% (inactive)

row,Compound,inhibition
1,Cc1nc(C)c(C(=O)C2=C(O)C(=O)N(CCN(C)C)C2c2ccccc2)s1 (configuration not stated),0.19% (inactive)
2,Cc1noc(C)c1CSc1nc2sc(C)c(C)c2c(=O)n1-c1ccccc1,6.13% (inactive)
3,O=C(c1cc(-c2ccc(Cl)cc2)n(-c2ccc(Cl)cc2)n1)N1CCOCC1,1.77% (inactive)
4,O=C(O)CSc1nnc(-c2ccncc2)n1-c1ccc(Cl)cc1,inactive
5,CN1c2ccccc2C(O)=C(C(=O)Nc2ccccc2)S1(=O)=O,inactive
6,Cc1cc(C)n(S(=O)(=O)/C=C/c2ccccc2)n1,40.1% (active)
7,NC(=O)c1c(NC(=O)CSc2nnc(-c3ccco3)n2-c2ccccc2)sc2c1CCC2,inactive
8,Cc1ccccc1C(=O)Nc1ccc2nc3n(c(=O)c2c1)CCC3,0.71% (inactive)
9,O=C(COc1ccccc1)Nc1ccc(-c2nnc(-c3ccco3)o2)cc1,inactive
10,CCCCn1c(=O)c(C(=O)Nc2cnccn2)c(O)c2ccccc21,1.68% (inactive)
11,O=C(CN1CCN(C2CCCCC2)CC1)NCCC1=CCCCC1,inactive
12,Cc1ccc(NC(=S)C2=C(O)c3sccc3N(C)S2(=O)=O)cc1,52.4% (active)
13,O=C(NCc1ccco1)c1cc(S(=O)(=O)N2CCOCC2)ccc1Cl,0.08% (inactive)
14,c1ccc(CSc2nnnn2-c2cccc3ccccc23)nc1,3.06% (inactive)
15,Cc1ccccc1NC(=S)C1=C(O)c2sccc2N(C)S1(=O)=O,inactive
16,NC1C2CN(c3nc4c(cc3F)c(=O)c(C(=O)O)cn4-c3ccc(F)cc3F)CC12 (configuration not stated),27.2% (active)
17,O=C(CSc1ncccc1C(=O)O)NCCC1=CCCCC1,inactive
18,CCC(Oc1ccccc1)C(=O)Nc1ccc(-c2nnc(-c3ccco3)o2)cc1 (configuration not stated),28.2% (active)
19,CC(C)(C)OC(=O)N[C@@H](Cc1ccccc1)c1nnc(SCC(=O)O)o1,0.84% (inactive)
20,O=C(Nc1ccc(Cl)cc1)N1CCCC1,inactive
21,CC1CCN(c2ccc(C(=O)NCc3cccs3)cn2)CC1,inactive
22,CC(C)(C)OC(=O)NCCc1nnc(SCC(=O)c2ccc(Cl)cc2)o1,inactive
23,Cc1ccc(CSc2nnc(-c3cccnc3)o2)cc1,inactive
24,CCc1nnc(NC(=O)CSc2nnc(CNc3ccc(F)cc3)n2C2CCCCC2)s1,inactive
25,Cc1ccc(C2NC(=O)Cc3ccccc32)cc1 (configuration not stated),0.52% (inactive)
26,O=C(COC(=O)C(Cc1ccccc1)NC(=O)c1ccco1)NC1CC1 (configuration not stated),2.73% (inactive)

row,Compound,inhibition
1,O=C(c1cnn2c(C(F)(F)F)cc(-c3ccccc3)nc12)N1CCC2(CC1)OCCO2,1.61% (inactive)
2,Cc1ccc(CNC(=O)CCS(=O)(=O)c2cccc3nsnc23)cc1,0.45% (inactive)
3,CC(=O)Nc1ccc(Nc2ncnc3c2cnn3-c2cccc(C)c2)cc1,0.1% (inactive)
4,CC(=O)Nc1ccc(Nc2ncnc3c2cnn3-c2ccccc2)cc1,38.2% (active)
5,O=C(Nc1ccc(-c2nnc(-c3ccco3)o2)cc1)C(c1ccccc1)c1ccccc1,0.04% (inactive)
6,O=C(NCCc1cccs1)C1CC(c2ccc([N+](=O)[O-])cc2)=NO1 (configuration not stated),1.33% (inactive)
7,COc1ccccc1Cn1c(=O)[nH]c2cccnc21,inactive
8,COCCn1c(-c2cccs2)nc2c(c(=O)c3ccccc3n2C)c1=O,12.7% (inactive)
9,COc1ccc2c(c1OC)C(=O)OC2c1c(O)n(Cc2ccc(F)cc2)c(=O)[nH]c1=O (configuration not stated),inactive
10,CC(c1ccco1)N(C(=O)Nc1ccc(Cl)cc1)c1ccccn1 (configuration not stated),inactive
11,O=S(=O)(/C=C/c1ccccc1)n1cnc2ccccc21,0.11% (inactive)
12,Cc1cccc(NC(=O)C2CC(=O)OC23CCCCC3)c1 (configuration not stated),41.1% (active)
13,C=CCSc1nnc(-c2cccnc2)o1,33.1% (active)
14,Cc1nc2nc(-c3ccc(Cl)cc3)[nH]n2c(=O)c1Cc1ccccc1,2.76% (inactive)
15,COc1ccccc1NC(=O)c1cc(C(=O)O)ccc1C(=O)O,inactive
16,CCC1CCCCN1C(=O)Nc1ccc(F)cc1 (configuration not stated),0.1% (inactive)
17,CCC(NS(=O)(=O)c1ccc(OC)cc1)C(=O)NCCC1=CCCCC1 (configuration not stated),0.42% (inactive)
18,COc1ccccc1-c1nnc(Sc2nc([N+](=O)[O-])nn2C)o1,inactive
19,Cc1nnc(SC(=O)N2c3ccccc3Sc3ccccc32)s1,30% (active)
20,Cc1c(C(=O)Nc2ccncc2)oc2ccccc12,inactive
21,C=CCn1c(-c2cccn(Cc3cccc(Cl)c3)c2=O)n[nH]c1=S,0.13% (inactive)
22,Cc1cc(C(=O)Nc2c(C)n(C)n(-c3ccccc3)c2=O)cs1,28.9% (active)
23,O=C1Cc2ccccc2C(c2ccc(Br)cc2)N1 (configuration not stated),inactive
24,COc1ccc(C2NC(=S)NC3=C2CCc2cc(OC)ccc23)cc1 (configuration not stated),inactive
